In PubChem BioAssay (NCI):
Compounds without any hit were thinned out: in the full panel of roughly 79,000, 15% have a hit. A number with no mark means an inactive call. Activity calls are given as the source filed them. No stated cut-off is given here; in the data, active means growth inhibition above about 70%; inactive means the rest.

Columns and labels:
[1] = NCI Yeast Anticancer Drug Screen. Data for the rad50 strain (AID 155);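 further: 0% = growth of vehicle-only cultures of the same strain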; settings: S. cerevisiae rad50 strain growth inhibition, hits give high values
Outline: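 A DNA repair-deficient yeast mutant serves as the test organism; compound-induced growth inhibition is calculated against vehicle-treated cells.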

[2] = NCI Yeast Anticancer Drug Screen. Data for the mec2-1 strain (AID 157); settings: S. cerevisiae mec2-1 strain, hits give high values
Outline: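 Readout is yeast growth inhibition, normalised to vehicle-treated controls, in the mec2-1 strain exposed to compound.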

[3] = NCI Yeast Anticancer Drug Screen. Data for the sgs1 mgt1 strain (AID 161);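 further: 0% = growth of cultures given vehicle only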; settings: S. cerevisiae sgs1 mgt1 strain, hits give high values
Outline: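 Yeast cells carrying a defined DNA-repair defect were exposed to test compounds. Growth inhibition was measured relative to vehicle-treated controls.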

[4] = NCI Yeast Anticancer Drug Screen. Data for the cln2 rad14 strain (AID 165);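 further: 0% = growth equal to vehicle treated cultures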; settings: S. cerevisiae cln2 rad14 strain, hits give high values
Outline: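 Relative to vehicle controls, growth inhibition of compound-treated cln2 rad14 yeast was recorded.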

[5] = NCI Yeast Anticancer Drug Screen. Data for the bub3 strain (AID 167); settings: S. cerevisiae bub3 mutant strain, hits give high values
Outline: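 Inhibition values come from growth of compound-treated mutant yeast normalised to vehicle-treated controls.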

[6] = NCI Yeast Anticancer Drug Screen. Data for the mlh1 rad18 strain (AID 175); settings: S. cerevisiae mlh1 rad18 strain growth inhibition, hits give high values
Outline: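 Test agents were incubated with a yeast strain of defined genotype (DNA damage repair defect). Inhibition of growth was derived by comparison with vehicle-exposed cultures.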

[7] = at 5.0 µM (retest, dose inferred, filed as 0.5)
[8] = at 50.0 µM (retest, dose inferred, filed as 5.0)

SMILES	growth inhibition [1, 7]	growth inhibition [1, 8]	growth inhibition ([1]; at 50.0 µM)	growth inhibition [2, 7]	growth inhibition [2, 8]	growth inhibition ([2]; at 50.0 µM)	growth inhibition [3, 7]	growth inhibition [3, 8]	growth inhibition ([3]; at 50.0 µM)	growth inhibition [4, 7]	growth inhibition [4, 8]	growth inhibition ([4]; at 50.0 µM)	growth inhibition [5, 7]	growth inhibition [5, 8]	growth inhibition ([5]; at 50.0 µM)	growth inhibition [6, 7]	growth inhibition [6, 8]	growth inhibition ([6]; at 50.0 µM)
Cc1ccc2c(c1)CSCCO2	86% (active)	99% (active)	99.3% (active)	87% (active)	100% (active)	99.7% (active)	87% (active)	99% (active)	99.5% (active)	50%	100% (active)	99.3% (active)	90% (active)	99% (active)	99.5% (active)	92% (active)	99% (active)	99.5% (active)
O=C([O-])c1ccccc1[I+]c1ccc(C2CCCCC2)cc1	3%	45%	85.2% (active)	2%	67%	79.6% (active)	22%	50%	89.8% (active)	3%	47%	73.2% (active)	0%	45%	71.8% (active)	32%	85% (active)	89.9% (active)
CCC1C(c2ccccc2O)c2cc3c(cc2OC1N1CCOCC1)OCO3 (stereo not given)	-18%	98% (active)	85.9% (active)	-32%	99% (active)	88.3% (active)	-42%	98% (active)	88.2% (active)	9%	99% (active)	88.9% (active)	-50%	99% (active)	88.8% (active)	-13%	98% (active)	91.2% (active)
O=NNc1nc(-c2ccccn2)nc2ccccc12	-7%	96% (active)	96.5% (active)	7%	99% (active)	97.9% (active)	-4%	97% (active)	98.2% (active)	-2%	92% (active)	41.2%	-14%	98% (active)	19.9%	1%	99% (active)	98.5% (active)
CN(C)CC(=O)OCC[N+](C)(C)C	-3%	-2%	-22.1%	-6%	-5%	-15.1%	-3%	-3%	-12.7%	-15%	-10%	56.4%	6%	30%	15.4%	-4%	1%	-15.9%
CCCCCCCCCc1ccc(O)c(Cl)c1	-28%	94% (active)	99.7% (active)	-3%	90% (active)	99.8% (active)	-2%	99% (active)	99.2% (active)	-12%	97% (active)	99.5% (active)	-1%	86% (active)	99.4% (active)	-9%	99% (active)	99.5% (active)
O=C1/C(=C/c2ccc(Cl)c(Cl)c2)CN(C(=O)CCN2CCOCC2)C/C1=C\c1ccc(Cl)c(Cl)c1	99% (active)	86% (active)	41%	99% (active)	94% (active)	85.8% (active)	99% (active)	92% (active)	85.2% (active)	90% (active)	89% (active)	87.3% (active)	99% (active)	89% (active)	89% (active)	99% (active)	88% (active)	87.5% (active)
O=C(CC(=O)c1ccccc1)CC(=O)c1ccccc1Cl	-1%	85% (active)	88.1% (active)	8%	88% (active)	88% (active)	-2%	90% (active)	81.2% (active)	-5%	81% (active)	68.2%	-2%	95% (active)	78.8% (active)	0%	92% (active)	85.7% (active)
Cc1cc(N2C(=O)CCSC2=S)c([N+](=O)[O-])cc1C	32%	99% (active)	99.3% (active)	7%	99% (active)	99.6% (active)	60%	99% (active)	99.5% (active)	-5%	98% (active)	98.5% (active)	14%	99% (active)	99.5% (active)	65%	99% (active)	99.4% (active)
O=C1C=C(c2cccc(-c3ccccc3)c2)CCC1	2%	94% (active)	93.5% (active)	-2%	96% (active)	95.3% (active)	-5%	92% (active)	97.2% (active)	2%	92% (active)	95.8% (active)	2%	87% (active)	96.3% (active)	-1%	92% (active)	96.4% (active)
